Compound activity (PubChem)
Vif-APOBEC3G blk: qHTS for Inhibitors of Vif-A3G Interactions: qHTS; Potency, µM (top dose mostly 46.1 µM), without a hit: at the highest dose activity, negative = active, usual class: inhibitors; 410,000 compounds, 0.076% hits; HeLa A3G-eYFP + Vif (tagged APOBEC3G with the HIV-1 protein that degrades it), YFP fluorescence, overnight; further: potency means the concentration at half of the fitted maximal effect; on the % scale 0 is the no-effect control and ±100 the full control effect; nearly all actives have a fitted effect of over 60% in size
Target sequence (Q9HC16 whole entry, looked up): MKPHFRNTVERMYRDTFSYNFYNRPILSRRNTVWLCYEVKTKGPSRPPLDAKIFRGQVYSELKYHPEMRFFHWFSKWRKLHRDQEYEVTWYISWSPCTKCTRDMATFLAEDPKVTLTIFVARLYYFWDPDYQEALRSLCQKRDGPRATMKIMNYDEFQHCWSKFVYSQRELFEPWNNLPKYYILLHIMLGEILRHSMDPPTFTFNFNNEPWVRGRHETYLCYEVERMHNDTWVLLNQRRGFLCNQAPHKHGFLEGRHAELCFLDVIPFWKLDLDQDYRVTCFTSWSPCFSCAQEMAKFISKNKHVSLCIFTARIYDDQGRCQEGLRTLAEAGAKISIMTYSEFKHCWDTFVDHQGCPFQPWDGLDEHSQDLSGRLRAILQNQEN
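Read-out is eYFP fluorescence (Ex 488/Em 500-530) from Vif-expressing HeLa A3G-eYFP cells; more signal means A3G escaped Vif-mediated degradation. Cells plated overnight, compound pinned in, incubated overnight at 37 deg C.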
VDR inh: Inhibitors of the vitamin D receptor (VDR): qHTS | Vitamin D3 receptor (Homo sapiens), P11473 | VDR-SRC2-3 peptide fluorescence polarization, 2 h | Potency, µM, without a hit: max response, negative = inhibition, usual class: inhibitors | 400,000 compounds, 0.93% hits | AID 504847, 2011; further: potency means the concentration at half of the fitted maximal effect; on the % scale 0 is the no-effect control and ±100 the full control effect
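Measured by FP: displacement of SRC2-3 coactivator peptide from VDR by library compounds, following a two-hour ambient incubation.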
TSHR antagonist: Antagonists of the Thyroid Stimulating Hormone Receptor: HTS campaign | Thyrotropin receptor (Homo sapiens), P16473 | TSHR-expressing cells, TSH-stimulated cAMP HTRF, 2 h; stronger effect = lower value | activity change, negative = inhibition, % at 11.5 µM | 330,000 compounds, 0.2% hits | AID 504810, 2011;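 active means activity change below a set negative limit, meaning inhibition stronger than a set level, cut at about -70% in these data; inconclusive means activity change between two set negative limits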; further: on the % scale 0 is the no-effect control and ±100 the full control effect
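Inhibition of cAMP made by TSHR-expressing cells under TSH stimulation (4nM final, EC80; 2 h, 37 deg C) is quantified with a one-step lysis HTRF kit, anti-cAMP cryptate versus cAMP-d2.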
Vif-A3F inh: qHTS for Inhibitors of Vif-A3F Interactions: qHTS; 390,000 compounds, 0.2% hits; Potency, µM (series often up to 46.1 µM), for inactives: at the top dose activity, negative = active; AID 602313, 2012; HeLa A3F-eYFP + Vif (tagged APOBEC3F with the HIV-1 protein that degrades it), YFP fluorescence increase; further: potency means the concentration at half of the fitted maximal effect; % of control where 0% means no effect; nearly all actives have a fitted effect of over 65% in size
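HeLa cells stably expressing Vif plus C-terminally eYFP-tagged A3F were seeded, incubated overnight at 37 deg C, dosed with compound, incubated overnight again at 37 deg C. Yellow fluorescence (Ex 488/Em 500-530) reported blocked Vif-mediated A3F-eYFP degradation.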
PLK1 PBD block: qHTS for Inhibitors of PLK1-PDB (polo-like kinase 1 - polo-box domain): Primary Screen; AID 720504, 2013; Potency, µM, for the others: max response, negative = inhibition, most hits filed as inhibitors; 360,000 compounds, 2.8% hits; Plk1 PBD binding of FITC phosphopeptide, fluorescence polarization; Serine/threonine-protein kinase PLK1 (Homo sapiens), P53350; further: potency means the concentration at half of the fitted maximal effect; series mostly up to about 57 µM; on the % scale 0 is the no-effect control and ±100 the full control effect; nearly all actives have a fitted effect of over 65% in size
VDR confirm: qHTS for Inhibitors of the vitamin D receptor (VDR): Hit Validation in Primary Screen | shares compounds with VDR inh | VDR-coactivator inhibition assay, qHTS confirmation | Potency, µM, hits mostly inhibitors | 840 compounds, 89% hits | AID 602199, 2012; further: potency means the concentration at half of the fitted maximal effect
VDR FP: qHTS for Inhibitors of the vitamin D receptor (VDR): Hit Validation using a Fluorescein Assay. Potency, µM (highest dose often 57.1 µM), for the others: top-dose activity change, negative = inhibition, usual class: inhibitors. 840 compounds, 48% hits. VDR-coactivator binding, fluorescein fluorescence polarization. shares compounds with VDR inh; further: potency means the concentration at half of the fitted maximal effect
VDR bla: qHTS for Inhibitors of the vitamin D receptor (VDR): Hit Validation using a Beta-Lactamase Assay | VDR beta-lactamase reporter cells, FRET ratio; cells co-treated with VDR agonist LG190178 | shares compounds with VDR inh | 840 compounds, 23% hits | Potency, µM (highest dose often 46.1 µM), without a hit: at the highest dose activity change, negative = inhibition, most hits filed as inhibitors | AID 602202, 2012; further: potency means the concentration at half of the fitted maximal effect; on the % scale 0 is the no-effect control and ±100 the full control effect
VDR viability: qHTS for Inhibitors of the vitamin D receptor (VDR): Hit Validation using a Cytotoxicity Assay. shares compounds with VDR inh. cytotoxicity counter-screen, cell viability, qHTS. Potency, µM (top dose mostly 48.3 µM), for the others: at the top dose activity change, negative = cytotoxicity, most hits filed as cytotoxic. 840 compounds, 18% hits;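 further: potency means the concentration at half of the fitted maximal effect; plate controls were DMSO for no effect and high-concentration cycloheximide for full effect; nearly all actives have a fitted effect of over 75% in size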
* marks the source's active call; other numbers are inactive results; ! = not confirmed by another sample. In the library only some 3.1% were active in any assay of this set; here they are far more common. Unless noted, the call rests on the fitted dose curve; in most records, active means well fitted curve in the direction sought with a large enough effect; inconclusive means small, poorly fitted or top-dose-only effect, or another doubt; inactive means no such curve, though single readings can be large; an effect the other way counts as inactive or inconclusive.

What do the screens show for `Cn1c(NCCN(CCO)CCCc2ccc([N+](=O)[O-])cc2)cc(=O)n(C)c1=O`?
Vif-APOBEC3G blk: 0.1%; VDR inh: 50.1µM*!; Vif-A3F inh: 0.9%; PLK1 PBD block: -4.0%

What do the screens show for `CCOC(=O)NCCOc1ccc(Oc2ccccc2)cc1`?
VDR inh: -7.8%

How did COC(=O)c1ccc(NC(=O)CN2C(=O)CSC2=O)cc1 do in these assays?
Vif-APOBEC3G blk: 2.0%; VDR inh: 1.3%; Vif-A3F inh: -9.9%; PLK1 PBD block: -10.2%

What do the screens show for `CCCSc1ncc(Cl)c(C(=O)Nc2sc3c(c2C(N)=O)CCCC3)n1`?
Vif-APOBEC3G blk: 7.08µM*; VDR inh: 7.1%

How did COc1ccc(F)c(Cn2cnc3c(cnn3C(C)(C)C)c2=O)c1Cl do in these assays?
Vif-APOBEC3G blk: -0.5%

How did CC(=O)NC1C(=O)N(Cc2ccccc2)c2ccc(Br)cc21 (stereo not given) do in these assays?
Vif-APOBEC3G blk: 2.4%; VDR inh: inconclusive; TSHR antagonist: 0.9; Vif-A3F inh: -1.7%; PLK1 PBD block: 26.7µM*

What do the screens show for `Cc1ccc2c(c1)CCC2=O`?
Vif-APOBEC3G blk: 5.2%

What do the screens show for `O=[N+]([O-])c1ccc2nc(-c3ccccc3[N+](=O)[O-])[nH]c2c1`?
Vif-APOBEC3G blk: 1.5%; VDR inh: 7.1%; TSHR antagonist: -5.0; Vif-A3F inh: 6.4%; PLK1 PBD block: -17.7%

Results for O=C(COc1ccc(Br)cc1)NNC(=S)NC(=O)c1ccccc1[N+](=O)[O-] ?
Vif-APOBEC3G blk: 1.3%; VDR inh: -14.0%; TSHR antagonist: 46.8; Vif-A3F inh: -2.0%; PLK1 PBD block: -14.0%

How did CC(C)(C)c1ccc(OCC(=O)Nc2ccc3c4c(cccc24)C(=O)NC3=O)cc1 do in these assays?
Vif-APOBEC3G blk: 3.5%; VDR inh: -20.9%; TSHR antagonist: 2.4; Vif-A3F inh: 12.6µM*; PLK1 PBD block: inconclusive

What do the screens show for `O=C(O)CN1C(=O)/C(=C\c2cc(Br)ccc2OCc2ccc(Cl)cc2Cl)SC1=S`?
Vif-APOBEC3G blk: 0.4%; VDR inh: 44.7µM*; TSHR antagonist: -6.6; Vif-A3F inh: -1.0%; PLK1 PBD block: 11.9µM*; VDR confirm: 16.8*; VDR FP: 17.8µM*; VDR bla: 12.4%; VDR viability: inconclusive

Results for CN1C(=O)C2(NC(=O)c3ccccc3N2C)c2ccccc21 (stereo not given) ?
Vif-APOBEC3G blk: 1.0%; VDR inh: 1.3%; TSHR antagonist: -3.1; Vif-A3F inh: 1.6%; PLK1 PBD block: 2.5%

Results for O=C(CCCSc1ccc(Cl)cc1)Nc1cc(S(=O)(=O)N2CCOCC2)ccc1O ?
Vif-APOBEC3G blk: 1.1%; VDR inh: inconclusive; TSHR antagonist: -18.2; Vif-A3F inh: -10.7%; PLK1 PBD block: 3.36µM*; VDR confirm: 3.98*; VDR FP: 3.16µM*; VDR bla: -6.0%; VDR viability: -8.7%

What do the screens show for `Cc1cccc(/C=C/C(=O)c2ccc([N+](=O)[O-])o2)c1`?
Vif-APOBEC3G blk: inconclusive; VDR inh: 8.91µM*; TSHR antagonist: -35.4; Vif-A3F inh: -0.9%; PLK1 PBD block: inconclusive; VDR confirm: 1.12*; VDR FP: 1.26µM*; VDR bla: 5.17µM*; VDR viability: inconclusive

Results for COC(=O)c1sc(=S)n(-c2cc(F)ccc2F)c1N ?
Vif-APOBEC3G blk: -2.8%; VDR inh: 79.4µM*; TSHR antagonist: 4.4; Vif-A3F inh: -4.1%; PLK1 PBD block: 13.4µM*; VDR confirm: 18.9*; VDR FP: inconclusive; VDR bla: 27.7%; VDR viability: 22.0%

What do the screens show for `Fc1cccc(Cl)c1CNc1ccc(N2CCCC2)cc1`?
Vif-APOBEC3G blk: -4.5%; VDR inh: 50.1µM*; TSHR antagonist: -8.4; Vif-A3F inh: -3.0%; PLK1 PBD block: 21.2µM*; VDR confirm: 11.9*; VDR FP: 12.6µM*; VDR bla: -15.8%; VDR viability: inconclusive

What do the screens show for `CCn1nc(C)cc1-c1nnc(Sc2ncc([N+](=O)[O-])s2)n1C`?
Vif-APOBEC3G blk: -22.8%; VDR inh: 7.94µM*; TSHR antagonist: -91.8*; Vif-A3F inh: -14.9%; PLK1 PBD block: inconclusive; VDR confirm: 4.74*; VDR FP: 3.55µM*; VDR bla: 3.66µM*; VDR viability: inconclusive

How did Nc1nnc(SC2CC(=O)N(c3ccccc3)C2=O)s1 (stereo not given) do in these assays?
Vif-APOBEC3G blk: 0.5%; VDR inh: -9.6%; TSHR antagonist: 0.0; Vif-A3F inh: 0.0%; PLK1 PBD block: 29.9µM*
